# High-throughput results: PubChem BioAssay, National Center for Advancing Translational Sciences (NCATS)
# An excerpt weighted towards active compounds, which were near 12% of everything screened.
# BAZ2B inh: qHTS Assay for Inhibitors of BAZ2B; Bromodomain adjacent to zinc finger domain protein 2B (Homo sapiens), Q9UIF8; AlphaScreen BAZ2B-H3K14Ac peptide displacement; Potency, µM (titrated, usually from 114 µM), without a hit: at the highest dose activity change, negative = inhibition, usual class: inhibitors; 360,000 tested, 4.4% active; AID 504333, 2011; also: % is scaled to controls: 0 for no effect and ±100 for the full control effect; nearly all actives have a fitted effect of over 60% in size
# Target sequence (Q9UIF8 whole entry, looked up, the tested form may be a part): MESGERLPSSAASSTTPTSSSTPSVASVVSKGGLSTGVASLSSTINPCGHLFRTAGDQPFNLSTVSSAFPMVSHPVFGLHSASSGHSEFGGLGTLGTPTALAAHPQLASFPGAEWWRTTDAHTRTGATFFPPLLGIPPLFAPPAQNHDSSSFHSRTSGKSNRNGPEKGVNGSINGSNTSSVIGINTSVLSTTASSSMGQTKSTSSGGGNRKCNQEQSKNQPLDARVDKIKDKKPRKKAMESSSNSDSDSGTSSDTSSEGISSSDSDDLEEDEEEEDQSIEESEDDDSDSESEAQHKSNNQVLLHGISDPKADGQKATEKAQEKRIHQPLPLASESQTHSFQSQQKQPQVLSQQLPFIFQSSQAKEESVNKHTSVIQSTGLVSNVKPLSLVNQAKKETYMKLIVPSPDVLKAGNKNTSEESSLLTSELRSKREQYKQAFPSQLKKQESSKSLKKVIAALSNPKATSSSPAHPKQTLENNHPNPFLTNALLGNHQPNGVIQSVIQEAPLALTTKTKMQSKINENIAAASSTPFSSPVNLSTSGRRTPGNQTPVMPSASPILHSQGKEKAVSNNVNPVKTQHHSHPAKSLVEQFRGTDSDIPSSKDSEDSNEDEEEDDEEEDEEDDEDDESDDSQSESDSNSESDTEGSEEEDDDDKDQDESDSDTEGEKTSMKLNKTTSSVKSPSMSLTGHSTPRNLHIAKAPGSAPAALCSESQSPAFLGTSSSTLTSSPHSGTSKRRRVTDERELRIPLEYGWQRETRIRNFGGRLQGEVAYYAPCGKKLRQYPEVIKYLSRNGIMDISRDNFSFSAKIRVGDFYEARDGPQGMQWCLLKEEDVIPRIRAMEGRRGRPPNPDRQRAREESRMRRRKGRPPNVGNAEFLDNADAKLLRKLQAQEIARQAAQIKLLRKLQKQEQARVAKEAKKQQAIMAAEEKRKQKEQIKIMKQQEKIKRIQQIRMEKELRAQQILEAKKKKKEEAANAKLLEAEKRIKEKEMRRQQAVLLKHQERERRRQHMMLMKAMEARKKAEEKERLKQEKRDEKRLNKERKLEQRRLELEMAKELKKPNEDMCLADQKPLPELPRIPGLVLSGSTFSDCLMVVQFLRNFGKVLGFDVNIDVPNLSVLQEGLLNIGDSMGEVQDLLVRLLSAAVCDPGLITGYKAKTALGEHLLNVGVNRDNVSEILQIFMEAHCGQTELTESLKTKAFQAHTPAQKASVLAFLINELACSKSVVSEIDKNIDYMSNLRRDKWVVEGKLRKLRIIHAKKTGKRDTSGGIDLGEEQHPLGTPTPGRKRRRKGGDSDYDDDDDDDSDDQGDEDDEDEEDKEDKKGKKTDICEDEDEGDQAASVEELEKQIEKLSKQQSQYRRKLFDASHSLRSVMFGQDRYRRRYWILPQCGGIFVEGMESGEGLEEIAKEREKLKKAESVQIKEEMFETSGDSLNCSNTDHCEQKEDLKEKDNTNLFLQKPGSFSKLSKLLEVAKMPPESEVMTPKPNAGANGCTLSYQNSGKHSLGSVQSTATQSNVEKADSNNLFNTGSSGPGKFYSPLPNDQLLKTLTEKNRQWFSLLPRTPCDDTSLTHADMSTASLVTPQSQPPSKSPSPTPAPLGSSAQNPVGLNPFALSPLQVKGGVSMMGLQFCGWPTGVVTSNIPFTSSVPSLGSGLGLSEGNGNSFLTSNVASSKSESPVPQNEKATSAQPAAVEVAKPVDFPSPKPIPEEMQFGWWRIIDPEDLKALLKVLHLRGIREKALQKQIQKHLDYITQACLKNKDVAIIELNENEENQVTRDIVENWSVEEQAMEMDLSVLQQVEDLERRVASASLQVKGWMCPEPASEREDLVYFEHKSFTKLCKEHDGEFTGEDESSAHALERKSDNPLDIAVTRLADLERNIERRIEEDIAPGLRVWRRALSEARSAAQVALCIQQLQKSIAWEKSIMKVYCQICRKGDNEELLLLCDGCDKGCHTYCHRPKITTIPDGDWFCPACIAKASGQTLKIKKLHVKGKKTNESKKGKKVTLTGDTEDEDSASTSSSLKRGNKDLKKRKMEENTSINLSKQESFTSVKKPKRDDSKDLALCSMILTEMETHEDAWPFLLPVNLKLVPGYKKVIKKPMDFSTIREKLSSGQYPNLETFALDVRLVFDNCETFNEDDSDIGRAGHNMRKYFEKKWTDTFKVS
#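 BAZ2B (50 nM) with biotin-H3(5-23)K14Ac peptide (50 nM) in PBS pH 7.4, 0.01% Tween-20, preformed 30 min, then compound 30 min at room temperature; top concentration 110uM. AlphaScreen streptavidin donor/nickel chelate acceptor beads (10 ug/mL final), 20 min dark, signal read.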
# G9a inh: qHTS Assay for Inhibitors of Histone Lysine Methyltransferase G9a; Histone-lysine N-methyltransferase EHMT2 (Homo sapiens), Q96KQ7; G9a H3K9 monomethylation, AlphaScreen, 2 h; Potency, µM (highest dose often 102 µM), without a hit: at the highest dose activity, negative = inhibition, usual class: inhibitors; 350,000 tested, 8.8% active; AID 504332, 2011; also: % is scaled to controls: 0 for no effect and ±100 for the full control effect; nearly all actives have a fitted effect of over 75% in size
#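 AlphaScreen detection with an anti-monomethyl H3K9 antibody quantified product after a 2 h room-temperature reaction containing 500 nM biotinylated H3K9 peptide, 20 µM SAM and 20 nM enzyme, which had been preincubated 15 min with compound.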
# JMJD2A Tudor inh: qHTS Assay for Inhibitors of JMJD2A-Tudor Domain. AlphaScreen JMJD2A-Tudor / H3K4me3 peptide binding. Potency, µM (highest dose often 114 µM), inactives show at the top dose activity change, negative = inhibition, usual class: inhibitors. 390,000 tested, 4.4% active. Lysine-specific demethylase 4A (Homo sapiens), O75164; also: % is scaled to controls: 0 for no effect and ±100 for the full control effect; nearly all actives have a fitted effect of over 50% in size
# L3MBTL1 block: qHTS Assay for the Inhibitors of L3MBTL1; Lethal(3)malignant brain tumor-like protein 1 (Homo sapiens), Q9Y468; AlphaScreen L3MBTL1–H3K9me1 peptide binding; Potency, µM (titrated, usually from 57.1 µM), for inactives: at the top dose activity, negative = inhibition, usual class: inhibitors; 230,000 tested, 0.66% active; AID 485360, 2010; also: % is scaled to controls: 0 for no effect and ±100 for the full control effect; nearly all actives have a fitted effect of over 60% in size
#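 Read-out is AlphaScreen signal from streptavidin donor and nickel chelate acceptor beads (10 ug/mL final each) bridging L3MBTL1 (50 nM) and biotinylated K9-monomethylated H3(1-15) peptide (75 nM), after 30 min compound exposure at room temperature.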
# Sfp inh: qHTS Assay for Inhibitors of Bacillus subtilis Sfp phosphopantetheinyl transferase (PPTase); AID 1490, 2009; 310,000 tested, 3.5% active; Biochemical Sfp PPTase activity, qHTS; Potency, µM, for the others: largest response in the series, negative = inhibition, hits mostly inhibitors;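 also: the enzyme is Sfp with the accession as filed and its product quenches rhodamine fluorescence; 0% = enzyme reaction without inhibitor and -100% = no enzyme wells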
#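 With Hepes-Na pH 7.6 buffer containing 10 mM MgCl2, Sfp (15 nM) modified BHQ-2-YbbR (12.5 uM) using rhodamine-CoA (5 uM). Two reads 30 minutes apart at 525/598 nm yielded each well's rate.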
# HP1b binding inh: HTS for Inhibitors of HP1-beta Chromodomain Interactions with Methylated Histone Tails; AlphaScreen HP1-beta / biotin-H3K9me3 peptide binding; Potency, µM (top dose mostly 114 µM), inactives show at the top dose activity change, negative = inhibition, most hits filed as inhibitors; Chromobox protein homolog 1 (Homo sapiens), P83916; 390,000 tested, 0.56% active; also: nearly all actives have a fitted effect of over 70% in size
#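 AlphaScreen: HP1-beta (50 nM) preformed 30 min with biotin-H3(1-18)K9me3 peptide (50 nM) in PBS pH 7.4, 0.01% Tween-20. Compound added for 30 min at RT, then streptavidin donor/nickel chelate acceptor beads (10 ug/mL) for 30 min.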
# The depositor's hits bear a star; ? = inconclusive; nt = not tested or not shown; [ ] = remark or other dose. Calls follow the shape of the dose curve; as a rule, active = well fitted curve in the direction sought with a large enough effect; inconclusive = small, poorly fitted or top-dose-only effect, or another doubt; inactive = no such curve, though single readings can be large; an effect the other way counts as inactive or inconclusive. Potency is read from the fitted curve at half-maximal effect.
SMILES,BAZ2B inh,G9a inh,JMJD2A Tudor inh,L3MBTL1 block,Sfp inh,HP1b binding inh
CCOc1cc(C(=S)N2CCOCC2)ccc1OC,1%,10µM*,-17%,nt,-30%,-18%
O=Cc1cn(CC(=O)N2CCCCC2)c2ccccc12,7%,19%[59 µM],4%[57.1 µM],7%,14%,52%
S=C(c1nc2ccccc2[nH]1)N1CCOCC1,10%,1.6µM*,-53%,7%,25µM*,?
CCC(C)NC(=O)NC(=O)CSc1nnc(-c2ccccc2F)n1C1CC1 (centres undefined),3%,35µM*,-3%,nt,5%,44%
Fc1ccccc1OCc1nc(-c2ccc(-n3cccc3)cc2)no1,-14%,-5%[59 µM],-10%,nt,nt,22%
Cc1ccc(Cl)cc1N1CCN(S(=O)(=O)c2cn(C)cn2)CC1,-1%,0%,-14%,nt,12%,16%
COc1ccc(NC(=S)Nc2ccc(Oc3ccccc3)cc2)cc1,-5%,24%[59 µM],-14%,-5%,-2%,13%
CC1=N/C(=C/c2ccco2)C(=O)O1,nt,28µM*,?,nt,?,-1%
O=C(CN1CCN(c2ccccn2)CC1)Nc1cccc(F)c1,4%,4%,-12%,nt,12%,55%
COc1ccc(CNc2nc3c(c(=O)n(C)c(=O)n3C)n2Cc2ccccc2Cl)cc1,-1%,6%[59 µM],-9%,nt,nt,18%
O=C(C1CC1)N1CCc2cc(Br)cc(S(=O)(=O)N3CCCCCC3)c21,5%,-38%,-9%,6%,10%,37%
CCc1ccc(Nc2n[n+](-c3ccccc3)c(-c3ccc(OC)c(Br)c3)s2)cc1,?,35µM*,-33%,-8%,-6%,19%
O=C(/C=C/c1ccco1)Nc1cccnc1Cl,-13%,79µM*,-6%,-30%,50µM*,5%
CN1N=C2c3ccccc3CCCC2C1c1ccc(F)cc1 (centres undefined),-20%,79µM*,-17%,?,-6%,22%
C/C(CCN1CCCc2nc(C)c(C)cc21)=N\OC[C@@H](C)[C@H](OCc1ccccc1)C(C)C,nt,nt,nt,nt,-4%,nt
Cc1ccn2c(Nc3ccccc3C)c(-c3ccccc3)nc2c1,?,-63%[59 µM],-20%,nt,nt,1%
O=S(=O)(Nc1ccc(S(=O)(=O)Nc2ccccc2)cc1)c1ccccc1,2%,-28%,-21%,6%,-5%,14%
CCNc1nc(SCC(=O)Nc2ccccc2)nc(N2CCOCC2)n1,-1%,13%,-20%,nt,6%,-6%
CCc1ccc(NC(=S)N(Cc2cccnc2)Cc2ccco2)cc1,?,-13%,-34%,-6%,6%,20%
O=C(CSc1ncnc2ccccc12)c1cccs1,5%,22µM*,3%,nt,-64%,3%
COc1ccc(C2CC(=O)Nc3c2c(=O)n(C)c2nc4ccccc4n32)cc1 (centres undefined),-16%,3%[59 µM],-1%,nt,nt,?
O=C(COC(=O)c1cc(Br)ccc1O)Nc1cc(S(=O)(=O)N2CCCC2)ccc1Cl,nt,14%,3%,nt,56µM*,30%
COc1cc(CN2CCC(C(=O)N3CCN(c4ccccc4F)CC3)CC2)ccc1O,56µM*,14µM*,2.5µM*,4%,-24%,?
COc1ccc(C)cc1N(C(=O)c1ccccc1)c1nc2ccccc2s1,5%,-12%[59 µM],0%,-8%,4%,36%
COc1ccc(NC(=O)Cn2c(SCc3ccc(C)cc3)nc3cccnc32)c(OC)c1,-3%,-33%[59 µM],-9%,nt,nt,29%
CCN(CC)CCCCn1c(-c2ccccc2)nc2c(NCc3ccccc3)nc(C)nc21,nt,nt,nt,nt,15%,nt
